Reference: PubChem BioAssay AID1159580 (chemical genetic matrix, 2015)
The campaign covered roughly 5,500 compounds. About 2,000 (36%) were called active. Another 18% or so got no clear call; they are omitted. Some of the results follow. Values without a mark were called inactive. Rule as the data show it: active = normalized growth mostly below about 0.91 (no sharp cut-off); inconclusive = no clear call, values can overlap the other calls; inactive = mostly above about 0.92.

Assay: chemical genetic growth profiling, strain panel (AID 1159580);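 also: tested at 20 µM; growth read once vehicle control cultures reached saturation at 30 °C; 1 = growth at the plate median or of vehicle wells; lower values mean less growth of the strain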
Conditions: growth OD

For `CC1=CC(=O)c2ccccc2C1=O`, the normalized growth (S. cerevisiae deletion strains, locus YJR075W, strain HOC1, hits give low values) was 0.0628 (active), the normalized growth (S. cerevisiae deletion strains, locus YKL009W, strain mrt4, hits give low values) was 0.0847 (active) and the normalized growth (S. cerevisiae deletion strains, locus YKL068W, hits give low values) was 1.01. The normalized growth (S. cerevisiae deletion strains, locus YKL085W, strain MDH1 (second series), hits give low values) was 0.494 (active), the normalized growth (S. cerevisiae deletion strains, locus YKL085W, strain MDH1, hits give low values) was 0.494 (active) and the normalized growth (S. cerevisiae deletion strains, locus YKL160W, strain elf1, hits give low values) was 0.822 (active). For the same molecule, the normalized growth (S. cerevisiae deletion strains, locus YKL190W, strain CNB1, hits give low values) was 0.0475 (active), the normalized growth (S. cerevisiae deletion strains, locus YKR001C, strain vps1, hits give low values) was 0.0601 (active) and the normalized growth (S. cerevisiae deletion strains, locus YKR026C, strain gcn3, hits give low values) was 1.03. For the same molecule, the normalized growth (S. cerevisiae deletion strains, locus YKR091W, strain srl3, hits give low values) was 1.03, the normalized growth (S. cerevisiae deletion strains, locus YLL001W, strain dnm1, hits give low values) was 0.93 and the normalized growth (S. cerevisiae deletion strains, locus YLL026W, hits give low values) was 0.997. For the same molecule, the normalized growth (S. cerevisiae deletion strains, locus YLL041C, strain sdh2, hits give low values) was 1.04, the normalized growth (S. cerevisiae deletion strains, locus YLR027C, strain aat2, hits give low values) was 0.862 (active) and the normalized growth (S. cerevisiae deletion strains, locus YLR039C, strain RIC1, hits give low values) was 0.0839 (active). The normalized growth (S. cerevisiae deletion strains, locus YLR058C, strain SHM2, hits give low values) was 0.0596 (active), the normalized growth (S. cerevisiae deletion strains, locus YLR102C, strain apc9, hits give low values) was 0.0585 (active) and the normalized growth (S. cerevisiae deletion strains, locus YLR113W, strain HOG1, hits give low values) was 0.294 (active). For the same molecule, the normalized growth (S. cerevisiae deletion strains, locus YLR221C, strain rsa3, hits give low values) was 0.819 (active), the normalized growth (S. cerevisiae deletion strains, locus YLR258W, strain gsy2, hits give low values) was 0.933 and the normalized growth (S. cerevisiae deletion strains, locus YLR262C, strain YPT6 (second series), hits give low values) was 0.916. The normalized growth (S. cerevisiae deletion strains, locus YLR262C, strain YPT6, hits give low values) was 0.155 (active), the normalized growth (S. cerevisiae deletion strains, locus YLR268W, strain sec22, hits give low values) was 0.0659 (active) and the normalized growth (S. cerevisiae deletion strains, locus YLR320W, strain mms22, hits give low values) was 0.881. The normalized growth (S. cerevisiae deletion strains, locus YLR330W, strain CHS5, hits give low values) was 0.0494 (active), the normalized growth (S. cerevisiae deletion strains, locus YLR342W, strain FKS1 (second series), hits give low values) was 0.0779 (active) and the normalized growth (S. cerevisiae deletion strains, locus YLR342W, strain FKS1, hits give low values) was 1.01. The normalized growth (S. cerevisiae deletion strains, locus YLR357W, strain rsc2, hits give low values) was 1.04, the normalized growth (S. cerevisiae deletion strains, locus YLR370C, strain arc18, hits give low values) was 0.958 and the normalized growth (S. cerevisiae deletion strains, locus YLR371W, strain rom2, hits give low values) was 0.0598 (active). For the same molecule, the normalized growth (S. cerevisiae deletion strains, locus YLR384C, strain iki3, hits give low values) was 1.04, the normalized growth (S. cerevisiae deletion strains, locus YLR418C, strain cdc73, hits give low values) was 0.0923 (active) and the normalized growth (S. cerevisiae deletion strains, locus YML016C, strain PPZ1, hits give low values) was 0.0501 (active). The normalized growth (S. cerevisiae deletion strains, locus YML032C, strain rad52, hits give low values) was 0.112 (active), the normalized growth (S. cerevisiae deletion strains, locus YML120C, strain ndi1, hits give low values) was 0.968 and the normalized growth (S. cerevisiae deletion strains, locus YML124C, strain tub3, hits give low values) was 0.0587 (active). For the same molecule, the normalized growth (S. cerevisiae deletion strains, locus YMR058W, strain fet3, hits give low values) was 0.832 (active), the normalized growth (S. cerevisiae deletion strains, locus YMR078C, strain ctf18, hits give low values) was 0.0795 (active) and the normalized growth (S. cerevisiae deletion strains, locus YMR125W, strain sto1, hits give low values) was 1.04. The normalized growth (S. cerevisiae deletion strains, locus YMR129W, hits give low values) was 1.01, the normalized growth (S. cerevisiae deletion strains, locus YMR205C, strain PFK2, hits give low values) was 0.799 (active) and the normalized growth (S. cerevisiae deletion strains, locus YMR223W, strain ubp8, hits give low values) was 0.0622 (active). For the same molecule, the normalized growth (S. cerevisiae deletion strains, locus YMR231W, strain pep5, hits give low values) was 1.02, the normalized growth (S. cerevisiae deletion strains, locus YMR263W, strain SAP30, hits give low values) was 0.0592 (active) and the normalized growth (S. cerevisiae deletion strains, locus YMR307W, strain GAS1, hits give low values) was 0.118 (active). For the same molecule, the normalized growth (S. cerevisiae deletion strains, locus YNL067W, strain RPL9B, hits give low values) was 0.0512 (active), the normalized growth (S. cerevisiae deletion strains, locus YNL071W, strain lat1, hits give low values) was 0.543 (active) and the normalized growth (S. cerevisiae deletion strains, locus YNL128W, strain TEP1, hits give low values) was 0.0609 (active). For the same molecule, the normalized growth (S. cerevisiae deletion strains, locus YNL153C, strain GIM3, hits give low values) was 0.0481 (active), the normalized growth (S. cerevisiae deletion strains, locus YNL183C, strain NPR1, hits give low values) was 0.393 (active) and the normalized growth (S. cerevisiae deletion strains, locus YNL209W, strain ssb2, hits give low values) was 0.983. The normalized growth (S. cerevisiae deletion strains, locus YNL233W, strain BNI4, hits give low values) was 0.0537 (active), the normalized growth (S. cerevisiae deletion strains, locus YNL248C, strain rpa49, hits give low values) was 0.883 (active) and the normalized growth (S. cerevisiae deletion strains, locus YNL250W, strain rad50, hits give low values) was 0.513 (active). For the same molecule, the normalized growth (S. cerevisiae deletion strains, locus YNL271C, strain bni1, hits give low values) was 0.705 (active), the normalized growth (S. cerevisiae deletion strains, locus YNL298W, strain CLA4, hits give low values) was 0.363 (active) and the normalized growth (S. cerevisiae deletion strains, locus YNL307C, strain MCK1, hits give low values) was 0.0683 (active). For the same molecule, the normalized growth (S. cerevisiae deletion strains, locus YNL322C, strain KRE1 (second series), hits give low values) was 0.999, the normalized growth (S. cerevisiae deletion strains, locus YNL322C, strain KRE1, hits give low values) was 0.047 (active) and the normalized growth (S. cerevisiae deletion strains, locus YNR049C, strain mso1, hits give low values) was 1.02. The normalized growth (S. cerevisiae deletion strains, locus YNR052C, strain pop2, hits give low values) was 0.12 (active), the normalized growth (S. cerevisiae deletion strains, locus YOL006C, strain TOP1, hits give low values) was 0.0979 (active) and the normalized growth (S. cerevisiae deletion strains, locus YOL147C, strain pex11, hits give low values) was 0.0692 (active). The normalized growth (S. cerevisiae deletion strains, locus YOR001W, strain rrp6, hits give low values) was 0.923, the normalized growth (S. cerevisiae deletion strains, locus YOR061W, strain CKA2, hits give low values) was 0.05 (active) and the normalized growth (S. cerevisiae deletion strains, locus YOR069W, strain VPS5, hits give low values) was 0.0532 (active). The normalized growth (S. cerevisiae deletion strains, locus YOR070C, strain gyp1, hits give low values) was 0.959, the normalized growth (S. cerevisiae deletion strains, locus YOR080W, strain dia2, hits give low values) was 1.03 and the normalized growth (S. cerevisiae deletion strains, locus YOR083W, strain WHI5, hits give low values) was 0.882 (active). For the same molecule, the normalized growth (S. cerevisiae deletion strains, locus YOR106W, strain vam3, hits give low values) was 0.818 (active), the normalized growth (S. cerevisiae deletion strains, locus YOR136W, strain idh2, hits give low values) was 0.0688 (active) and the normalized growth (S. cerevisiae deletion strains, locus YOR144C, strain elg1, hits give low values) was 0.063 (active). For the same molecule, the normalized growth (S. cerevisiae deletion strains, locus YOR184W, strain ser1, hits give low values) was 0.0695 (active), the normalized growth (S. cerevisiae deletion strains, locus YOR231W, strain MKK1, hits give low values) was 0.277 (active) and the normalized growth (S. cerevisiae deletion strains, locus YOR265W, strain rbl2, hits give low values) was 0.983. The normalized growth (S. cerevisiae deletion strains, locus YOR270C, strain vph1, hits give low values) was 0.776 (active), the normalized growth (S. cerevisiae deletion strains, locus YOR290C, strain snf2, hits give low values) was 1.02 and the normalized growth (S. cerevisiae deletion strains, locus YOR316C, strain cot1, hits give low values) was 0.0564 (active). For the same molecule, the normalized growth (S. cerevisiae deletion strains, locus YPL051W, strain arl3, hits give low values) was 0.892 (active), the normalized growth (S. cerevisiae deletion strains, locus YPL055C, strain LGE1, hits give low values) was 0.0708 (active) and the normalized growth (S. cerevisiae deletion strains, locus YPL078C, strain atp4, hits give low values) was 0.941. For the same molecule, the normalized growth (S. cerevisiae deletion strains, locus YPL106C, strain sse1, hits give low values) was 0.904, the normalized growth (S. cerevisiae deletion strains, locus YPL240C, strain hsp82, hits give low values) was 1 and the normalized growth (S. cerevisiae deletion strains, locus YPL241C, strain CIN2, hits give low values) was 0.0549 (active). For the same molecule, the normalized growth (S. cerevisiae deletion strains, locus YPL256C, strain CLN2, hits give low values) was 0.356 (active), the normalized growth (S. cerevisiae deletion strains, locus YPR119W, strain clb2, hits give low values) was 0.063 (active) and the normalized growth (S. cerevisiae deletion strains, locus YPR141C, strain kar3, hits give low values) was 0.859 (active). The normalized growth (S. cerevisiae deletion strains, locus YPR163C, strain tif3, hits give low values) was 0.0724 (active), the normalized growth (S. cerevisiae deletion strains, locus YPR167C, strain met16, hits give low values) was 0.0586 (active) and the normalized growth (S. cerevisiae deletion strains, strain wtn01, hits give low values) was 0.0598 (active). The normalized growth (S. cerevisiae strains, strain wild type, hits give low values) was 0.0461 (active).
